The results in this text go back to PubChem BioAssay AID1347165 (National Center for Advancing Translational Sciences (NCATS), 2019).

Molecules are shown by their SMILES. In all, about 220,000 compounds went through this assay and about 5,700 (2.6%) were called active. Entries that show only a call come without a potency. Roughly 18% stayed inconclusive and do not appear here. The sample holds actives, similar compounds and a random draw of the others, so the mix is not that of the screen. Calls follow the shape of the dose curve; as a rule, active = well fitted inhibition curve with a large enough effect; inconclusive = small, poorly fitted or top-dose-only effect; inactive = no such curve, though single readings can be large or run the other way.
Potency is read from the fitted curve at half-maximal effect.

Chain of Lysine-specific demethylase 5B (Homo sapiens) (Q9UGL1 whole entry, looked up): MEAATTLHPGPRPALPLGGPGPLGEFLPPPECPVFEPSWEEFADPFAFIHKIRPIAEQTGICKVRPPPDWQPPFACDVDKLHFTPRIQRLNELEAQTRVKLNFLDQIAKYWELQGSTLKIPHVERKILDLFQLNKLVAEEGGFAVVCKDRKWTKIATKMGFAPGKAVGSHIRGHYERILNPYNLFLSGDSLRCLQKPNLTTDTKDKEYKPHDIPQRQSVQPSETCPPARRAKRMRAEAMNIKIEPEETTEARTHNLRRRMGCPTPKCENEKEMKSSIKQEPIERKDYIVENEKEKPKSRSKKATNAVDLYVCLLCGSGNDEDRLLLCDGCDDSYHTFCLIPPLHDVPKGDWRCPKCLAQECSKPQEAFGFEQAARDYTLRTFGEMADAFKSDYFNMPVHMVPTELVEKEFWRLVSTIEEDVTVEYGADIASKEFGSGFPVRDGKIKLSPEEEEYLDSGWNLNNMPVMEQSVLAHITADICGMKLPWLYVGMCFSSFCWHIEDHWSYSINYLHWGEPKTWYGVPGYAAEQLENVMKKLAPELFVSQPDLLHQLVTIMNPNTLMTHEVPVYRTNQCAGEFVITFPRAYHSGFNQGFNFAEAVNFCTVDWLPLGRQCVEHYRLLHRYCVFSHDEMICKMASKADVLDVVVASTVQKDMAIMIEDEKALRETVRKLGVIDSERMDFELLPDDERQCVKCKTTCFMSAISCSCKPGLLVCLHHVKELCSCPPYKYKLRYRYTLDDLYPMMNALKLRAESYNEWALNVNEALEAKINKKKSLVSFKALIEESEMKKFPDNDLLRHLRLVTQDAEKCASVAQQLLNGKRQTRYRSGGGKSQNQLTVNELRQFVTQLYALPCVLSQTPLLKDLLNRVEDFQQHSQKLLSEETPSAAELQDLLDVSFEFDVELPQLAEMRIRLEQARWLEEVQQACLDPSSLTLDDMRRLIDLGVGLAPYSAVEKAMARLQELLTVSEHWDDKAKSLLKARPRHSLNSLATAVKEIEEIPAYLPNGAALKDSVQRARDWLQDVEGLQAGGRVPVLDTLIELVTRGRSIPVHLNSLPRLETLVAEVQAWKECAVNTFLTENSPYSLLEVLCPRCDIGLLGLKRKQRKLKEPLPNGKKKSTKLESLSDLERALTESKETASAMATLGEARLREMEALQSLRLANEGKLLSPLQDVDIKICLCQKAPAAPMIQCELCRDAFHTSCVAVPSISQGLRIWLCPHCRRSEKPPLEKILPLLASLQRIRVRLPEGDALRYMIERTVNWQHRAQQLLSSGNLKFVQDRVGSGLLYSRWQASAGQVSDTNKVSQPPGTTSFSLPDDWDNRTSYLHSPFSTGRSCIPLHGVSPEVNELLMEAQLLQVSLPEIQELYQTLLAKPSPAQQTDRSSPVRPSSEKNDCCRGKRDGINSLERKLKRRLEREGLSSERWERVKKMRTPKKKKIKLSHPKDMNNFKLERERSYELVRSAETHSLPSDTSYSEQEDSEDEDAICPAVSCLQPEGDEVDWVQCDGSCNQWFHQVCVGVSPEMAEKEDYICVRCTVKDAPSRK

This test addresses Lysine-specific demethylase 5B (Homo sapiens) (UniProt Q9UGL1). Put plainly: Primary screen for KDM5B Histone Demethylases FDH-coupled qHTS. Also: nearly all actives have a fitted effect of over 70% in size. To be noted: FDH-coupled NADH fluorescence (FDH is formaldehyde dehydrogenase); series mostly up to 57.7 µM. In outline:
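KDM5BΔAP (200 nM final) in 50 mM HEPES pH 7.5, 0.01% Tween-20 was preincubated 10 min at RT with compound over a concentration range. Substrate mix (H3K4me3 12.5 µM, α-KG 25 µM, Fe²⁺, ascorbate, NAD⁺, FDH) was added, and NADH fluorescence change over 30 min gave dose-response curves.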
As to `O=c1oc2ccccc2c(N2CCCC2)c1NS(=O)(=O)c1cccc(F)c1`, the Potency entry is “inactive”. As for `CNC(=O)c1sc(NCc2ccccc2OC)nc1C`, the entry is “inactive”; as for `Cc1nnc(CSc2nnc(Nc3cccc(C)c3C)s2)o1`, “inactive”. With `CCn1cc(-c2ccccc2)cc1C(=O)NCc1ccccn1` the entry was “inactive”; with `O=[S+]1([O-])NCC2(CCCN(Cc3ccncc3)C2)Oc2ncccc21` (centres undefined), “inactive”. Consider `O=C(O)CCC(=O)NC1CC2(CCN(C(=O)c3ccccc3)CC2)c2ccccc21` (centres undefined), for which the Potency result is “inactive”.

Turning to `CCC(C(=O)Nc1ccc(F)cc1F)n1nc(-c2ccc(C)cc2)ccc1=O` (centres undefined), the Potency result was “inactive”. As for `O=C(NCc1cccnc1)c1nc(-c2ccc(Cl)nc2)c2cnccn12`, the figure is 63.1 µM (active); as for `CCNC(=O)NC(=O)C(C)OC(=O)c1ccc(C(=O)OC)cc1` (centres undefined), “inactive”. As to `COCc1nc(CCNC(=O)CCc2ccccc2)no1`, the Potency result was “inactive”.

Turning to `CCOC(=O)C(O)(c1ccc(N(CC)C(=O)Nc2ccc(Cl)cc2)cc1)C(F)(F)F` (centres undefined), the Potency result was “inactive”. With `CC(C)(C)C(=O)N1CC[C@@H](CC(=O)O)[C@@H](CCN2CCN(c3cccc(C(F)(F)F)c3)CC2)C1` the entry was “inactive”.

With `Cn1c(=O)[nH]c(=O)c2c1nc(N1CCN(Cc3ccccc3Cl)CC1)n2Cc1ccc(F)cc1`, the Potency result was “inactive”. With `CCC(C(=O)Nc1ccc2c(c1)CN(Cc1cc(F)cc(F)c1)C(=O)CO2)c1ccccc1` (centres undefined), the Potency result is “inactive”. Consider `CC(C)c1ncc(Cl)c(C(=O)O)n1`, for which the Potency result is “inactive”. With `O=C(Nc1cccc(F)c1)c1cc2n(n1)CC(c1ccc(Cl)cc1)OC2` (centres undefined) the figure was 22.4 µM (active).

`Cc1ccc(OCC(O)Cn2cnc3sccc3c2=O)c(C)c1` (centres undefined): the Potency entry is “inactive”.

Consider `COc1ccc(C(=O)NCc2nnc3ccc(-c4ccc(C)cc4)nn23)cc1F`, for which the Potency is 28.2 µM (active). With `Cc1ccnc(N2CC[C@@H]3[C@@H](CCC(=O)N3CCc3ccccn3)C2)n1`, the Potency was 22.4 µM (active). `COc1ccc2cc(C(=O)N3C[C@@H](Oc4ccccc4)C[C@H]3C(=O)N3CCOCC3)[nH]c2c1`: the Potency was 28.2 µM (active). For the compound `O=C(NC12CC3CC(CC(C3)C1)C2)c1cccc2ncccc12`, the Potency result was “inactive”.

`CC1CCN(C(=O)C[C@@H]2c3nc(NC(=O)c4ccnc(Cl)c4)sc3C[C@@H]3[C@](C)(CO)[C@H](O)CC[C@]32C)CC1`: the Potency entry is “inactive”. As for `Cc1ccc(C(=O)NCC(c2cccs2)N(C)C)cc1S(=O)(=O)N1CCOCC1` (centres undefined), the Potency result is “inactive”. With `O=C(CCSc1nc2ccccc2s1)NCc1cc(F)cc(F)c1` the entry was “inactive”; with `O=C(NCCc1noc(-c2ccccc2)n1)C1CC1`, “inactive”; with `Cc1ccc(CNC(=O)c2cccc3cccnc23)cc1`, “inactive”.

Turning to `CCOc1ccc(NC(=O)CSc2nc3c(c(=O)[nH]2)CN(Cc2ccc(Cl)cc2)CC3)cc1`, the Potency entry is “inactive”. With `Cc1cccc(N2C(=O)c3ccc(C(=O)Nc4cccc(C(=O)O)c4)cc3C2=O)c1` the entry was “inactive”; with `O=c1oc2ccccc2c2nc(-c3ccccc3)c(-c3ccccc3)nc12`, “inactive”.

On to `COc1c(CNCc2cccnc2N2CCOCC2)c(C)nn1C`, for which the Potency result is “inactive”. On to `COc1ccc(N2CC(c3noc(-c4cc(OC)c(OC)c(OC)c4)n3)CC2=O)cc1` (centres undefined), for which the Potency result is “inactive”.

Regarding `COc1cccc(CNC(=O)CC(C)CC(=O)O)c1` (centres undefined), the Potency entry was “inactive”. As for `Cc1ccc(S(=O)(=O)NCCC(=O)Nc2cccc(S(N)(=O)=O)c2)cc1C`, the Potency entry was “inactive”. For `CN(Cc1nnc(-c2ccc(Br)s2)o1)C1CCCC1`, the Potency entry was “inactive”. As for `CCOc1cc(C2CC(=O)NC(SCC(=O)OC)=C2C#N)ccc1O` (centres undefined), the entry is “inactive”.

As for `Cn1cnnc1C1CCCN(S(=O)(=O)N2CCCCC2)C1` (centres undefined), the Potency result was “inactive”. With `Cc1ccc(C)c2c(=O)cc(CN3CCN(CCn4cncn4)CC3)[nH]c12` the figure was 25.1 µM (active).

Regarding `COc1ccc(Nc2cc(Cl)ccc2C(=O)O)cn1`, the Potency entry was “inactive”. With `Cc1ccccc1C(=O)NCc1nc(-c2ccc(Cl)cc2)no1` the entry was “inactive”. As for `COC(=O)CC(NC(=O)c1nn(C)c(=O)c2ccccc12)c1ccccc1` (centres undefined), the entry is “inactive”; as for `CCn1ccc2cc(S(=O)(=O)N3CCC(C(=O)NCC4CCCO4)CC3)ccc21` (centres undefined), “inactive”. Turning to `COc1cccc(CC(=O)NC2CCN(c3cn[nH]c(=O)c3)CC2)c1`, the Potency entry is “inactive”. As to `CCCS(=O)(=O)N1CCC(Nc2nccnc2OCC)CC1`, the Potency was 15.8 µM (active). For `Cn1c(CCN2CCCCC2)nc2cc(NC(=O)c3ccccc3Cl)ccc21`, the Potency entry is “inactive”. With `CC(C)(C)c1nc(C(=O)N2CCOCC2)n2ccccc12` the figure was 100 µM (active); with `CC(C)NC(=O)Cc1cccs1`, “inactive”; with `CCC(=O)Nc1ccc(Cl)cc1C`, “inactive”.

`CCOC(=O)COn1c(=O)c(-c2ccc(OCC)cc2)[n+]([O-])c2ccccc21`: the Potency result was “inactive”. `COc1ccc(CNC(=O)c2cc3c(s2)CN(C2CC2)C3)cc1OC`: the Potency is 11.2 µM (active). Regarding `Cc1cn2nc(C(=O)Nc3cc(F)cc(F)c3)cc2c(N(C)Cc2ccccc2)n1`, the Potency is 25.1 µM (active). For the compound `CN(C)CCNC(=O)C[C@@H]1c2nc(NC(=O)c3ccc(C(C)(C)C)cc3)sc2C[C@@H]2[C@](C)(CO)[C@H](O)CC[C@]21C`, the Potency result is “inactive”. Regarding `C=CCNC(=O)Nc1cc(NC(=O)Nc2ccccc2)ccc1C`, the Potency entry is “inactive”. With `CNc1nc(C(=O)NCc2ccc3[nH]c(-c4ccc(F)cc4)c(C)c3c2)cs1` the figure was 5.62 µM (active). For `CC[C@H](C)NC(=O)c1ccc2nc(-c3ccc(C)cc3)cc(OC)c2c1`, the Potency result is “inactive”. `COCCc1noc(-c2ccc(NC(C)c3ncccc3C)nc2)n1` (centres undefined): the Potency is 28.2 µM (active). For the compound `O=C(NCc1ccccn1)C1c2ccccc2C(=O)N(C2CCCC2)C12CCCC2` (centres undefined), the Potency entry was “inactive”. As for `CC/C(=N\NC(=O)c1ccc(C(C)(C)C)cc1)c1ccccc1`, the entry is “inactive”; as for `Cc1[nH]c2ccccc2c1C(=O)C(=O)NC1CCS(=O)(=O)C1` (centres undefined), “inactive”; as for `Cc1cc(NC(=O)CCSc2nnc3c(Cl)cc(C(F)(F)F)cn23)no1`, “inactive”.

For the compound `CCC(C(=O)NCCn1ccn2nc(-c3ccc(F)cc3)cc2c1=O)c1ccccc1` (centres undefined), the Potency result was “inactive”. With `COc1cccc(NC(=O)O[C@@H]2CO[C@H]3[C@@H]2OC[C@@H]3Nc2nccc(-c3cccs3)n2)c1` the figure was 15.8 µM (active); with `COc1ccc(N2C(=O)C(C)CS2(=O)=O)cc1S(=O)(=O)Nc1ccc(N2CCCC2)cc1` (centres undefined), “inactive”; with `NC(=O)c1ccc(CN(Cc2cccs2)C2CC2)cc1`, “inactive”. With `CCCCC(c1nnnn1CS(=O)(=O)c1ccc(C)cc1)N1CCC(C(N)=O)CC1` (centres undefined) the entry was “inactive”; with `O=C(c1cnccn1)N1CC2CC(C1)[C@H]1CCCC(=O)N1C2` (some centres undefined), “inactive”. For `O=C(CSc1ncc(CO)n1Cc1ccc(F)cc1)NCc1ccc2c(c1)OCO2`, the Potency entry was “inactive”. With `CN(Cc1cccc2ccccc12)C1CCc2ccccc21` (centres undefined) the entry was “inactive”; with `COc1ccc(Oc2c(C)oc3cc(OCC(=O)NCc4ccccc4)ccc3c2=O)cc1`, “inactive”.

On to `Cc1ccc(OCC(=O)Nc2ccc3oc(=O)ccc3c2)cc1C`, for which the Potency entry was “inactive”. Take `COc1ccc2nc(C)c(C(=O)N(C)CC3COc4ccccc4O3)cc2c1` (centres undefined): the Potency result is “inactive”. Turning to `Cc1cnc(CCNC(=O)Nc2ccccc2F)n1C1CCC1`, the Potency entry is “inactive”.

For the compound `CN(CCc1cn[nH]c1)c1ccc(-c2nc(-c3ccccc3F)no2)cn1`, the Potency was 28.2 µM (active). On to `COc1ccc2c(COC(=O)c3cc4ccccc4cc3O)cc(=O)oc2c1`, for which the Potency entry is “inactive”.

As for `Cc1nc(CNC(=O)[C@H]2CCC[C@@H](O)C2)nc2c1CCCC2`, the Potency entry is “inactive”. Turning to `CN1C[C@@H](NC(=O)c2ccc(C(C)(C)C)cc2)C[C@H]1c1nc(-c2ccc3ccccc3c2)no1`, the Potency is 25.1 µM (active). With `COc1ccc(-c2nc(C(C)C)nc3c2CN(C(=O)c2ccccc2F)CC3)cc1` the entry was “inactive”; with `COc1ccc(-c2nccc3c(=O)cc(N(C)c4ccccc4)oc23)cn1`, “inactive”. In the case of `Cc1ccc(-c2nc(N3CCOCC3)cc3c2CN(Cc2cnn(C)c2)C3=O)cn1`, the Potency was 35.5 µM (active). With `CCN1C(=O)C(=O)N(CC(=O)Nc2cc(C)ccc2C)C1=O` the entry was “inactive”; with `O=C(NC1CCN(c2nc3ncccc3o2)CC1)c1ccc(Cl)nc1`, 25.1 µM (active). With `O=S(=O)(c1ccccc1Cl)N1CCN(C/C=C/c2ccccc2)CC1`, the Potency entry was “inactive”. With `COc1cccc(NC(=O)C2(C#N)CCCC2)c1` the entry was “inactive”; with `COc1cc(NC(=O)c2cc3c(N4CCSCC4)nc(C)cn3n2)cc(OC)c1`, 31.6 µM (active). `CC1(C)C/C(=N/Nc2ccc([N+](=O)[O-])cc2[N+](=O)[O-])C(C)(C)O1`: the Potency entry is “inactive”.

For the compound `COc1ccccc1NC(=O)C1CCN(c2nc3ccccc3nc2OC)CC1`, the Potency entry is “inactive”. With `CC(=O)N1CCN(C(=O)c2ccc3c(ccn3C)c2)CC1` the entry was “inactive”. On to `CN(C)CCNC(=O)c1nc2nc(-c3ccccc3)c(-c3cccc(F)c3)cc2n1C`, for which the Potency entry was “inactive”. As for `O=C(CSc1nccn1Cc1ccc(Cl)cc1)NCc1ccccc1`, the entry is “inactive”; as for `CCN(c1ccc(NC(=O)c2nccnc2N)cc1)C(C)C`, “inactive”; as for `Cc1ccc(C(=O)N2CC[C@H](CO)[C@H](NC(=O)C3CC3)C2)cn1`, “inactive”. As for `O=C(C1NCCc2[nH]cnc21)N1CCc2nnc(-c3ccccc3)n2CC1` (centres undefined), the Potency result was “inactive”. As for `Nc1nc2c(s1)C(c1ccccc1)CC(=O)N2` (centres undefined), the Potency is 28.2 µM (active). As for `O=C(Nc1ccccc1)c1nc2c(o1)CCN(Cc1cccc(Cl)c1)CC2`, the figure is 28.2 µM (active); as for `O=C(CNc1nc(Cl)nc2nc[nH]c12)NC1CC1`, “inactive”; as for `NCc1ccccc1-c1cccc(C(F)(F)F)c1`, “inactive”. With `O=C(Cn1nc2c(cc1=O)CCCC2)Nc1cc(C(F)(F)F)ccc1Cl` the entry was “inactive”; with `CC(C)Cc1nc2cccnc2n1C1CCN(S(=O)(=O)c2ccc(Cl)s2)CC1`, “inactive”; with `COCCn1c(C(=O)NCc2ccncc2)nc2ccccc2c1=O`, “inactive”. For `O=C(NCC1Cn2cccc2C(=O)N1Cc1ccccc1)c1ccco1` (centres undefined), the Potency result is “inactive”.
